# Measurements: PubChem BioAssay (NCI)
# Values joined by “and” are separate entries in the source; they are usually repeats but may differ in a detail not shown here. Identical values can stand only once. This is part of a sample that, as a whole, favours compounds with a hit. Of some 83,000 tested, about 20% had one in any assay.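 The test compound was applied at a single concentration to cells in 96-well plates for 48 hours, and percent growth was recorded.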 Active and inactive are the calls of the source. How the source made its calls: active means growth percent below 10; inactive means the rest.
# Columns and labels:
# Assay in all cases: NCI-60 one-dose screen, 48 h (100 = growth as untreated, 0 = no growth, -100 = all killed)
# HT29 colon = conditions: 10 µM unless noted
# SNB-75 CNS = conditions: 10 µM unless noted
# SNB-19 CNS = conditions: 10 µM unless noted
# U251 CNS = conditions: 10 µM unless noted
# PC-3 prostate = conditions: 10 µM unless noted
# SK-MEL-5 melanoma = conditions: 10 µM unless noted
# LOX IMVI melanoma = conditions: 10 µM unless noted
# SK-MEL-2 melanoma = conditions: 10 µM unless noted
# EKVX NSCLC = conditions: 10 µM unless noted
# SN12C renal = conditions: 10 µM unless noted
# UO-31 renal = conditions: 10 µM unless noted
# ACHN renal = conditions: 10 µM unless noted
# CAKI-1 renal = conditions: 10 µM unless noted
# A498 renal = conditions: 10 µM unless noted
# HL-60(TB) leukemia = conditions: 10 µM unless noted
# CCRF-CEM leukemia = conditions: 10 µM unless noted
# MOLT-4 leukemia = conditions: 10 µM unless noted
# SR leukemia = conditions: 10 µM unless noted
# RPMI-8226 leukemia = conditions: 10 µM unless noted
# OVCAR-8 ovarian = conditions: 10 µM
SMILES,growth (HT29 colon),growth (SNB-75 CNS),growth (SNB-19 CNS),growth (U251 CNS),growth (PC-3 prostate),growth (SK-MEL-5 melanoma),growth (LOX IMVI melanoma),growth (SK-MEL-2 melanoma),growth (EKVX NSCLC),growth (SN12C renal),growth (UO-31 renal),growth (ACHN renal),growth (CAKI-1 renal),growth (A498 renal),growth (HL-60(TB) leukemia),growth (CCRF-CEM leukemia),growth (MOLT-4 leukemia),growth (SR leukemia),growth (RPMI-8226 leukemia),growth (OVCAR-8 ovarian)
Cc1c(N)nc([C@H](CC(N)=O)NC[C@H](N)C(N)=O)nc1C(=O)N[C@H](C(=O)N[C@H](C)[C@@H](O)[C@H](C)C(=O)N[C@H](C(=O)NCCc1nc(-c2nc(C(=O)NCCC[S+](C)C)cs2)cs1)[C@@H](C)O)C(OC1OC(CO)C(O)C(O)C1OC1OC(CO)C(O)C(OC(N)=O)C1O)c1cnc[nH]1 (stereo not given in full),77.9% [2.5 µM] (inactive),40.6% [2.5 µM] (inactive),74.2% [2.5 µM] (inactive),58.4% [2.5 µM] (inactive),60.5% [2.5 µM] (inactive),34.1% [2.5 µM] (inactive),14.3% [2.5 µM] (inactive),125% [2.5 µM] (inactive),103% [2.5 µM] (inactive),52.2% [2.5 µM] (inactive),39.9% [2.5 µM] (inactive),-6.04% [2.5 µM] (active),26.4% [2.5 µM] (inactive),84.1% [2.5 µM] (inactive),81.8% [2.5 µM] (inactive),51.6% [2.5 µM] (inactive),67.1% [2.5 µM] (inactive),-4.59% [2.5 µM] (active),76.4% [2.5 µM] (inactive),–
CCC1(O)CC(OC2CC(N(C)C)C(OC3CC4OC5CC(=O)C(C)OC5OC4C(C)O3)C(C)O2)c2c(cc3c(c2O)C(=O)c2c(O)ccc(O)c2C3=O)C1C(=O)OC (stereo not given),-36.4% (active),-98% (active),0.801% (active),-18.4% (active),-63.5% (active),-87.3% (active),-22.7% (active),-54.8% (active),1.67% (active),13.4% (inactive),-39.6% (active),-17.6% (active),-15.4% (active),-71.4% (active),-41.6% (active),-31.2% (active),-9.49% (active),-6.58% (active),-53% (active),–
CC[C@@]1(O)C[C@H](OC2CC(N(C)C)C(O)C(C)O2)c2c(O)c3c(c(O)c2[C@H]1OC1CC(N(C)C)C(O)C(C)O1)C(=O)c1cccc(O)c1C3=O (stereo not given in full),-39% (active),-94.6% (active),5.62% (active),-21.9% (active),-61.8% (active),-89% (active),-36.2% (active),-54.5% (active),4.27% (active),11.4% (inactive),-33.9% (active),-31% (active),-9.18% (active),-68% (active),-34.3% (active),-37.7% (active),-10.5% (active),-7.1% (active),-50.6% (active),–
CC1=C2C(=O)[C@H]3[C@@H](CC=C4C[C@@H](O)CC[C@@]43C)[C@@H]2CC[C@]12O[C@@H]1C[C@H](C)CN[C@H]1[C@H]2C,82.6% (inactive),68.6% (inactive),106% (inactive),107% (inactive),–,96.8% (inactive),96.4% (inactive),2.09% (active),94.3% (inactive),102% (inactive),72.6% (inactive),108% (inactive),103% (inactive),103% (inactive),115% (inactive),89.5% (inactive),96.9% (inactive),95.2% (inactive),92% (inactive),89.3% (inactive)
CC(=O)O[C@H]1C[C@@H]2OC3C=C(C)CCC3(C)[C@@]1(C)[C@@]21CO1 (stereo not given in full),-32.2% (active) and -30.6% (active),11.2% (inactive) and -18.3% (active),-0.212% (active) and 0.0305% (active),-8.47% (active) and -17.4% (active),-2.24% (active) and -4.21% (active),-47.8% (active) and -66.8% (active),-58.9% (active) and -21.5% (active),-72.2% (active) and -53.9% (active),-13.7% (active) and -15.6% (active),-9.69% (active) and 0.846% (active),-5.32% (active) and -11.9% (active),-34.8% (active) and -29.9% (active),-16.9% (active) and -24.9% (active),-38.7% (active),-42% (active),2.26% (active),-15.6% (active) and -30.2% (active),-17.5% (active),-16.3% (active) and -26.9% (active),-9.39% (active) and -19.9% (active)
CC[C@@]1(O)C[C@H](OC2CC(N(C)C)C(OC3CC(O)C(OC4CCC(=O)C(C)O4)C(C)O3)C(C)O2)c2c(cc3c(c2O)C(=O)c2c(O)ccc(O)c2C3=O)[C@H]1C(=O)OC (stereo not given in full),-47.4% (active),-37.1% (active),25.7% (inactive),-38.3% (active),-24.5% (active),-24.9% (active),-68.8% (active),-40.2% (active),17.6% (inactive),24.3% (inactive),-57.2% (active),-86.9% (active),-53.5% (active),-78.6% (active),-9.74% (active),4.1% (active),7.32% (active),1.06% (active),-33.9% (active),–
COc1cccc2c1cc([N+](=O)[O-])c1c(C(=O)O)cc3c(c12)OCO3,0.29% (active) and -24.5% (active),79.4% (inactive) and 106% (inactive),79.3% (inactive) and 97.7% (inactive),60.2% (inactive) and 96.7% (inactive),77.3% (inactive) and 73.7% (inactive),78.9% (inactive) and 104% (inactive),70.4% (inactive) and 99.2% (inactive),94.4% (inactive) and 104% (inactive),84.3% (inactive) and 111% (inactive),65.1% (inactive) and 113% (inactive),76.5% (inactive) and 87.8% (inactive),39.1% (inactive) and 96.1% (inactive),9.19% (active) and 88% (inactive),87.2% (inactive) and 107% (inactive),41.6% (inactive) and 79.4% (inactive),45.8% (inactive) and 77.6% (inactive),35.7% (inactive) and 95.9% (inactive),28.1% (inactive) and 76.3% (inactive),89.1% (inactive) and 82.3% (inactive),55.2% (inactive)
